Laboratory results: PubChem BioAssay (Tox21)
Records with an inconclusive call do not appear. A call without a number means that no potency is given here. Unmarked numbers belong to inactive results. Activity calls are given as the source filed them. Calls come from the whole dose curve.

Assay: p53 small molecule agonists, cell-based qHTS assay with rat liver microsomes (AID 1963578)
Settings: HCT-116 p53RE-bla, beta-lactamase ratio, 16 h; series mostly up to 66 µM
How it was run: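 p53RE-bla cells, 4,000/well, pre-incubated 5 h, then given compounds plus rat liver microsomes (0.5 mg/mL final) and NADPH (0.5 mg/mL final). Incubation 16 h at 37 C; beta-lactamase reporter read by LiveBLAzer fluorescence after 2 h at room temperature.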

SMILES | Potency | activation
CCCCCCCCCCCCCCO | inactive | –
CCO/C([O-])=N/c1c[n+](N2CCOCC2)no1 | inactive | –
CSc1cnccn1 | inactive | –
CCCCCCCOC(C)=O | inactive | –
NS(=O)(=O)c1ccc(NC(=O)CCC(=O)O)cc1 | inactive | –
COc1ccc(C(=O)CC(=O)c2ccc(C(C)(C)C)cc2)cc1 | inactive | –
CCO[Si](OCC)(OCC)c1ccccc1 | inactive | –
CCC1COC(=O)O1 (centres undefined) | inactive | –
FC(F)(F)c1cccc(Cl)c1 | inactive | –
Cc1cccc(Cl)c1 | inactive | –
CC1(C)C(C=C(Cl)Cl)C1C(=O)OCc1cccc(Oc2ccccc2)c1 (centres undefined) | inactive | –
CCCOCCOCCOCCO | inactive | –
N=C(N)c1ccc2cc(OC(=O)c3ccc(N=C(N)N)cc3)ccc2c1 | inactive | –
O=[N+]([O-])c1ccc(F)cc1F | inactive | –
CC(=O)N(c1onc(C)c1C)S(=O)(=O)c1ccc(N)cc1 | inactive | –
OC[C@H]1O[C@@H](O[C@H]2[C@H](O)[C@@H](O)[C@H](O)O[C@@H]2CO)[C@H](O)[C@@H](O)[C@H]1O | inactive | –
c1ccc2c(c1)CCC2 | inactive | –
CN(C)c1ccc(/C=C/c2ccc([N+](=O)[O-])cc2)cc1 | – | -4.52% [at 5.99 µM]
NCCC(O)(P(=O)(O)O)P(=O)(O)O | inactive | –
CO[Si](OC)(OC)c1ccccc1 | inactive | –
O=C(c1ccc(Cl)cc1)c1ccc(Cl)cc1 | inactive | –
O=P(OC(CCl)CCl)(OC(CCl)CCl)OC(CCl)CCl | inactive | –
CCC(C)S (centres undefined) | – | 1.35% [at 2.33 µM]
c1ccc2c(c1)CCc1ccccc1N2 | inactive | –
CCCCOC(=O)C(C)OC(=O)CCC (centres undefined) | inactive | –

Assay: p53 small molecule agonists, cell-based qHTS assay with human liver microsomes: qHTS cell viability counter screen (AID 1963579); note: nearly all actives have a fitted effect of over 45% in size
Settings: p53RE-bla HCT-116 viability, ATP luminescence, 16 h, HLM; series mostly up to 66 µM
How it was run: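 p53RE-bla cells, 4,000/well, dosed 5 hours after plating, with human liver microsomes (0.5 mg/mL final) plus NADPH (0.5 mg/mL final), 16 hours at 37 C. Viability read as CellTiter-Glo luminescence after 30 min at room temperature.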

SMILES | Potency | activity change, negative = cytotoxicity
CC(C)COC(=O)c1ccc(N)cc1 | inactive | –
CCCc1cc(C(N)=S)ccn1 | inactive | –
CCCCCCCCCCCCCCO | inactive | –
CCO/C([O-])=N/c1c[n+](N2CCOCC2)no1 | inactive | –
CSc1cnccn1 | inactive | –
CCCCCCCOC(C)=O | inactive | –
NS(=O)(=O)c1ccc(NC(=O)CCC(=O)O)cc1 | inactive | –
COc1ccc(C(=O)CC(=O)c2ccc(C(C)(C)C)cc2)cc1 | inactive | –
CCO[Si](OCC)(OCC)c1ccccc1 | inactive | –
CCC1COC(=O)O1 (centres undefined) | inactive | –
CC(C)(C)c1ccc(CCC=O)cc1 | inactive | –
FC(F)(F)c1cccc(Cl)c1 | inactive | –
Nc1ccc(NCCO)c([N+](=O)[O-])c1 | inactive | –
IC(I)I | inactive | –
Cc1cccc(Cl)c1 | inactive | –
CC1(C)C(C=C(Cl)Cl)C1C(=O)OCc1cccc(Oc2ccccc2)c1 (centres undefined) | inactive | –
CCCOCCOCCOCCO | inactive | –

SMILES | Potency | activity change, negative = cytotoxicity
N=C(N)c1ccc2cc(OC(=O)c3ccc(N=C(N)N)cc3)ccc2c1 | inactive | –
O=[N+]([O-])c1ccc(F)cc1F | inactive | –
CC(=O)N(c1onc(C)c1C)S(=O)(=O)c1ccc(N)cc1 | inactive | –
OC[C@H]1O[C@@H](O[C@H]2[C@H](O)[C@@H](O)[C@H](O)O[C@@H]2CO)[C@H](O)[C@@H](O)[C@H]1O | inactive | –
c1ccc2c(c1)CCC2 | inactive | –
CN(C)c1ccc(/C=C/c2ccc([N+](=O)[O-])cc2)cc1 | – | 0.0681% [at 5.99 µM]
NCCC(O)(P(=O)(O)O)P(=O)(O)O | inactive | –
CO[Si](OC)(OC)c1ccccc1 | inactive | –
O=C(c1ccc(Cl)cc1)c1ccc(Cl)cc1 | inactive | –
CC[C@H]1CN2CCc3cc(OC)c(OC)cc3[C@@H]2C[C@@H]1C[C@H]1NCCc2cc(OC)c(OC)cc21 | inactive | –
CC(C)CC=O | inactive | –
COc1cccc(OC)c1C(=O)N[C@@H]1C(=O)N2[C@@H]1SC(C)(C)[C@@H]2C(=O)O | inactive | –
O=P(OC(CCl)CCl)(OC(CCl)CCl)OC(CCl)CCl | inactive | –
CCC(C)S (centres undefined) | – | 2.56% [at 2.33 µM]
c1ccc2c(c1)CCc1ccccc1N2 | inactive | –
CCCCOC(=O)C(C)OC(=O)CCC (centres undefined) | inactive | –

Assay: p53 small molecule agonists, cell-based qHTS assay with rat liver microsomes: qHTS cell viability counter screen (AID 1963580); note: nearly all actives have a fitted effect of over 45% in size
Settings: p53RE-bla HCT-116 + rat microsomes, ATP viability, 16 h; series mostly up to 66 µM
How it was run: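 Cytotoxicity counter screen: intracellular ATP measured by CellTiter-Glo luminescence in the same wells as the beta-lactamase reporter read, on HCT-116 p53RE-bla cells exposed 16 h at 37 C to compounds with rat liver microsomes and NADPH, each 0.5 mg/mL final.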

SMILES | Potency | activity change, negative = cytotoxicity
CCCCCCCCCCCCCCO | inactive | –
CCO/C([O-])=N/c1c[n+](N2CCOCC2)no1 | inactive | –
CSc1cnccn1 | inactive | –
CCCCCCCOC(C)=O | inactive | –
CCc1cnc(C(=O)O)c(C(=O)O)c1 | inactive | –
NS(=O)(=O)c1ccc(NC(=O)CCC(=O)O)cc1 | inactive | –
COc1ccc(C(=O)CC(=O)c2ccc(C(C)(C)C)cc2)cc1 | inactive | –
CCO[Si](OCC)(OCC)c1ccccc1 | inactive | –
CCC1COC(=O)O1 (centres undefined) | inactive | –
FC(F)(F)c1cccc(Cl)c1 | inactive | –
Nc1ccc(NCCO)c([N+](=O)[O-])c1 | inactive | –
Cc1cccc(Cl)c1 | inactive | –
CC1=CCC(C(C)C)=CC1 | inactive | –
CC1(C)C(C=C(Cl)Cl)C1C(=O)OCc1cccc(Oc2ccccc2)c1 (centres undefined) | inactive | –
CCCOCCOCCOCCO | inactive | –
N=C(N)c1ccc2cc(OC(=O)c3ccc(N=C(N)N)cc3)ccc2c1 | inactive | –

SMILES | Potency | activity change, negative = cytotoxicity
O=[N+]([O-])c1ccc(F)cc1F | inactive | –
CC(=O)N(c1onc(C)c1C)S(=O)(=O)c1ccc(N)cc1 | inactive | –
OC[C@H]1O[C@@H](O[C@H]2[C@H](O)[C@@H](O)[C@H](O)O[C@@H]2CO)[C@H](O)[C@@H](O)[C@H]1O | inactive | –
c1ccc2c(c1)CCC2 | inactive | –
CN(C)c1ccc(/C=C/c2ccc([N+](=O)[O-])cc2)cc1 | – | -5.21% [at 5.99 µM]
NCCC(O)(P(=O)(O)O)P(=O)(O)O | inactive | –
CO[Si](OC)(OC)c1ccccc1 | inactive | –
O=C(c1ccc(Cl)cc1)c1ccc(Cl)cc1 | inactive | –
CC(C)c1cccc(O)c1 | inactive | –
CC(C)CC=O | inactive | –
O=P(OC(CCl)CCl)(OC(CCl)CCl)OC(CCl)CCl | inactive | –
CC/C=C\CC1=C(C)CCC1=O | inactive | –
CCC(C)S (centres undefined) | – | 2.16% [at 2.33 µM]
c1ccc2c(c1)CCc1ccccc1N2 | inactive | –
CCCCOC(=O)C(C)OC(=O)CCC (centres undefined) | inactive | –
